Assay results taken from PubChem BioAssay (EPA / NIEHS).
Records with an inconclusive call do not appear. Calls of active or inactive are those of the source. How the source made its calls, unless noted: active means hit-call score of the fitted dose curve at least 0.9, where 1 is the maximum; inconclusive means response in the unintended direction; inactive means score below 0.9.

Assays:
[1] = target: human Neurokinin, NK2 Receptor, TACR2 (gene 6865) (UniProt P21452); test: NVS_GPCR_hNK2: NovaScreen (NVS) G Protein-Coupled Receptor Assay for human Neurokinin, NK2 Receptor (AID 2283278);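 further: actives reduce bound radioligand signal relative to DMSO baseline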
Procedure, shortened: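 Cell-free radioligand binding using receptor protein extracted from CHO cells; readings taken 4 hours after chemical dosing by filter-based scintillation counting. Primary screen ran single concentration (25 uM) in duplicate; actives followed up in concentration series, loss-of-signal versus DMSO baseline.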

[2] = target: human Opioid Receptor Mu (Opiate Mu), OPRM1 (gene 4988) (UniProt P35372); test: NVS_GPCR_hOpiate_mu: NovaScreen (NVS) G Protein-Coupled Receptor Assay for human Opioid Receptor Mu (Opiate Mu) (AID 2283290);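 further: hits lower bound tracer signal versus DMSO meaning displacement of the ligand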
Procedure, shortened: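 Primary screen in duplicate at 25 uM, with actives followed in concentration series. CHO-derived receptor membranes, cell-free; bound radioligand read by scintillation counting after filtration at 2.5 h, decrease scored against DMSO.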

[3] = target: rat CYP2A1, Cyp2a1 (gene 24894) (UniProt P11711); test: NVS_ADME_rCYP2A1: NovaScreen (NVS) CYP450-related Enzyme Activity (ADME) Assay for rat CYP2A1 (AID 2283114; active means hit-call score of the fitted dose curve at least 0.9, where 1 is the maximum; inactive means score below 0.9)
rat CYP2A1, Cyp2a1 (gene 24894), sequence (P11711 whole entry, looked up): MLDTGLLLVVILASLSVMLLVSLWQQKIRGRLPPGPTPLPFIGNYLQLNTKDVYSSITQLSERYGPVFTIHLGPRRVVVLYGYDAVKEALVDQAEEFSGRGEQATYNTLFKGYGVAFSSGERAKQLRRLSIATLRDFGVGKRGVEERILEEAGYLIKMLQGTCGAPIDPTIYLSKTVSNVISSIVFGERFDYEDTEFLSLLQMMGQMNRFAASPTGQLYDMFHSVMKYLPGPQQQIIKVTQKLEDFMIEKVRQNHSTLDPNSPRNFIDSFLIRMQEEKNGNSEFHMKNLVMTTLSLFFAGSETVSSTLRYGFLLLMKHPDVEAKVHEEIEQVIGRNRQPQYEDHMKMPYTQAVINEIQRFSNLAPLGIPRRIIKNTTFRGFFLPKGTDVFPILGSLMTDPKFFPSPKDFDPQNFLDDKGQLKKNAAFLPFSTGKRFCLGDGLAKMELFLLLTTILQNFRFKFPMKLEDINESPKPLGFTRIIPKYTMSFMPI
Procedure, shortened: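 Cell-free fluorescence enzyme-activity read on recombinant rat CYP2A1, taken 0.75 h post-dosing. Compounds were screened in duplicate at 10 uM, then hits tested in concentration series (max 20 uM); inhibition scored relative to acetonitrile baseline.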

[4] = target: human Vascular Endothelial Growth Factor Receptor 3 (VEGFR3), FLT4 (gene 2324) (UniProt P35916); test: NVS_ENZ_hVEGFR3: NovaScreen (NVS) Enzymatic Assay for human Vascular Endothelial Growth Factor Receptor 3 (VEGFR3) (AID 2283229)
human Vascular Endothelial Growth Factor Receptor 3 (VEGFR3), FLT4 (gene 2324), sequence (P35916 whole entry, looked up): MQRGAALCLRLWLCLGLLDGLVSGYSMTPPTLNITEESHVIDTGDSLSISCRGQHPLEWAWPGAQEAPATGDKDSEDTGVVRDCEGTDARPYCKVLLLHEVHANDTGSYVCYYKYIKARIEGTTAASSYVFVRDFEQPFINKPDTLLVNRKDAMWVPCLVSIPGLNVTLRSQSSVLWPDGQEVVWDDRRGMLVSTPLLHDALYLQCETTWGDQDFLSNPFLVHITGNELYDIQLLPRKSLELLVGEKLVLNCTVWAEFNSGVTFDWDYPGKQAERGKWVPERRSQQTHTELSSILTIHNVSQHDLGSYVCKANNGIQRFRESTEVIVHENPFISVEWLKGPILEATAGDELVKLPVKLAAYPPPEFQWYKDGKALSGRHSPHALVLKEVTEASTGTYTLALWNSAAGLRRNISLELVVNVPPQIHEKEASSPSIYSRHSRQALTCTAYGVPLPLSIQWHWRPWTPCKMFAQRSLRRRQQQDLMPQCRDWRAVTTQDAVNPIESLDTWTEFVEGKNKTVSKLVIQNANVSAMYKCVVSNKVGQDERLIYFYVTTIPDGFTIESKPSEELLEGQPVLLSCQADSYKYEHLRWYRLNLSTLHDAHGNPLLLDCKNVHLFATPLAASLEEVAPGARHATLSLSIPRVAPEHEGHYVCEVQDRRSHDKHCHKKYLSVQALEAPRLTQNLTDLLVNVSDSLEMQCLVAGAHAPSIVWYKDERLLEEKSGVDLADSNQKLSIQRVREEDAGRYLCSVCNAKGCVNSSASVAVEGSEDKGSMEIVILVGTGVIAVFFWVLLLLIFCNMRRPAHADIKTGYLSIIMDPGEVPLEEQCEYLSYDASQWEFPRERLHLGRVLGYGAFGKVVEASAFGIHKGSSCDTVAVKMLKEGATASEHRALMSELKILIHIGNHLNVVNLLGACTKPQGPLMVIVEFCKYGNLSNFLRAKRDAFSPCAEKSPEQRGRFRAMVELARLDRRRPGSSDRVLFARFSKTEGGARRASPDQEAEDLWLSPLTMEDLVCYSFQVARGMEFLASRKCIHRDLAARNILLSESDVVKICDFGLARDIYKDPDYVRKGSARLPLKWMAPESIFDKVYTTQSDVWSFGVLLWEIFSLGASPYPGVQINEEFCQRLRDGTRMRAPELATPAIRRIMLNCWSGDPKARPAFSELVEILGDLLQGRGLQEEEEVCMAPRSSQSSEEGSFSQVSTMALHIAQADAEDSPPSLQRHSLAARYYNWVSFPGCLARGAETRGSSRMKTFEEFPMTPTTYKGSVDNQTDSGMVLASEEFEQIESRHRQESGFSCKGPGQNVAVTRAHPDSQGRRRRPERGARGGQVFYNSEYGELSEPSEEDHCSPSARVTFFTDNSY
Procedure, shortened: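 Chemicals first run in duplicate at 25 uM, with actives re-tested in concentration series to a top of 50 uM. Recombinant VEGFR3 activity measured after 1 h via fluorescence with mobility-shift product separation; inhibition fitted relative to DMSO.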

[5] = target: rat Monoamine Oxidase, MAO-B, Central (MAOBC), Maob (gene 25750) (UniProt P19643); test: NVS_ENZ_rMAOBC: NovaScreen (NVS) Enzymatic Assay for rat Monoamine Oxidase, MAO-B, Central (MAOBC) (AID 2283238)
Procedure, shortened: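 Actives from a duplicate 25 uM screen went on to singleton concentration-response with a 50 uM maximum. Enzyme source was rat brain tissue MAO-B, assayed cell-free. Radiolabelled product was counted by scintillation 1.17 h post-dose, with signal loss relative to DMSO.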

[6] = system: chicken Androgen Receptor (AR), gene 422165; test: ATG_chAR_XSP1: Attagene TRANS-FACTORIAL Multi-Species (XSP1) HepG2 Assay for chicken Androgen Receptor (AR) (AID 2283768)
Procedure, shortened: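 Reporter mRNA read by RT-PCR with fluorescent labelling and capillary electrophoresis 24 h after chemical dosing of transiently transfected HepG2 cells. Chicken AR-Gal4 chimera, partially stimulated with 3 nM 6-alpha-fluorotestosterone; activity fitted upward relative to DMSO.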

[7] = system: zebrafish Androgen Receptor (AR), gene 100005148; test: ATG_zfAR_XSP1: Attagene TRANS-FACTORIAL Multi-Species (XSP1) HepG2 Assay for zebrafish Androgen Receptor (AR) (AID 2283771)
Procedure, shortened: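 Gain-of-signal versus DMSO was measured as reporter transcripts quantified by RT-PCR, fluorescent labelling and capillary electrophoresis after 24 h chemical exposure. The cells were HepG2 expressing a chimeric zebrafish AR-GAL4, co-stimulated with 3 nM 6-alpha-fluorotestosterone.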

[8] = system: turtle Androgen Receptor (AR), gene 101947425; test: ATG_trAR_XSP1: Attagene TRANS-FACTORIAL Multi-Species (XSP1) HepG2 Assay for turtle Androgen Receptor (AR) (AID 2283786)
Procedure, shortened: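 Partial androgen stimulation is provided by 3 nM 6-alpha-fluorotestosterone in a multi-species trans-factorial panel expressing a turtle AR–GAL4 fusion in HepG2. After 24 h, reporter mRNA is measured by RT-PCR and capillary electrophoresis and fitted upward against DMSO.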

[9] = target: Estrogen receptor beta (Homo sapiens) (UniProt Q92731); test: ATG_hERb_XSP1: Attagene TRANS-FACTORIAL Multi-Species (XSP1) HepG2 Assay for human Estrogen Receptor (ESR2) (AID 2283788)
Estrogen receptor beta (Homo sapiens), sequence (Q92731 whole entry, looked up, the tested form may be a part): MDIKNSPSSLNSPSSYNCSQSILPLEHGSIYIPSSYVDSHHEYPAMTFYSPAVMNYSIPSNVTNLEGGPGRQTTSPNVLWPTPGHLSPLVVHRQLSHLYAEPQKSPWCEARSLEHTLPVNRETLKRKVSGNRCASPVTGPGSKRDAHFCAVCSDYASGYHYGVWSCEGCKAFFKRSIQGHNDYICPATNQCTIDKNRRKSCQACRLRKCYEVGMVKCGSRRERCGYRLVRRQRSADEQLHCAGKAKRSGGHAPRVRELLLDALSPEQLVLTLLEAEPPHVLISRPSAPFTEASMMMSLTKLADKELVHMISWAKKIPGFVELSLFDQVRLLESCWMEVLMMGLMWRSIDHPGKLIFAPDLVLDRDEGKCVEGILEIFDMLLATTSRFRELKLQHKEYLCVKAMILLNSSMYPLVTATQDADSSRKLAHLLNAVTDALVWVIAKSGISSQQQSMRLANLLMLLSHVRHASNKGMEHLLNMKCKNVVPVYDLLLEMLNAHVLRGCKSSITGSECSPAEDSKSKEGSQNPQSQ
Procedure, shortened: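 HepG2 cells transiently transfected with multiplexed GAL4-UAS reporter units carrying chimeric human ERβ-Gal4; 24 h compound exposure with 3 nM 6-alpha-fluorotestosterone present. Reporter mRNA quantified by RT-PCR, FAM labelling and capillary electrophoresis; gain-of-signal fitted versus DMSO.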

[10] = target: Nuclear receptor subfamily 1 group I member 2 (Mus musculus) (UniProt O54915); test: ATG_mPXR_XSP1: Attagene TRANS-FACTORIAL Multi-Species (XSP1) HepG2 Assay for mouse Pregnane X Receptor (PXR) (AID 2283803)
Nuclear receptor subfamily 1 group I member 2 (Mus musculus), sequence (O54915 whole entry, looked up, the tested form may be a part): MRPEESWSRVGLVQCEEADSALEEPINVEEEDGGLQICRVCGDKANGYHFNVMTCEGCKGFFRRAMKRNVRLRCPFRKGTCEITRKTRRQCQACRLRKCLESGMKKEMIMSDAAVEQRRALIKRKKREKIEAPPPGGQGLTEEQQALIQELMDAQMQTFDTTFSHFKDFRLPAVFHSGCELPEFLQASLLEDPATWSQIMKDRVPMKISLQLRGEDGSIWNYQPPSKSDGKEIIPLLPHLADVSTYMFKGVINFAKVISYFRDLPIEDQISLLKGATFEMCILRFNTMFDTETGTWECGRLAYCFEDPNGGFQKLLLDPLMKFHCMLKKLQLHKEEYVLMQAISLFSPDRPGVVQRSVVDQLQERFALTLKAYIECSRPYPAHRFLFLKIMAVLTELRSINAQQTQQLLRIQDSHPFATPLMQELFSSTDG
Procedure, shortened: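 Transiently transfected HepG2 cells expressing a receptor-Gal4 chimera drive a GAL4-UAS reporter; 3 nM 6-alpha-fluorotestosterone included. Reporter mRNA read 24 h post-dose by RT-PCR and capillary electrophoresis; gain of signal relative to DMSO.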

[11] = ATG_M_19_XSP2: Attagene TRANS-FACTORIAL Multi-Species (XSP2) HepG2 Assay for M32 Transcription Factor (Internal Marker) (AID 2283822)
Procedure, shortened: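 Internal background marker in a multi-species nuclear receptor TRANS panel: transfected HepG2 cells exposed 24 h, with 3 nM 6-alpha-fluorotestosterone and 1.5 nM norgestrel present. Readout is RT-PCR of reporter transcripts resolved by capillary electrophoresis, gain-of-signal versus DMSO.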

[12] = target: Nuclear receptor subfamily 1 group I member 2 (Mus musculus) (UniProt O54915); test: ATG_mPXR_XSP2: Attagene TRANS-FACTORIAL Multi-Species (XSP1) HepG2 Assay for mouse Pregnane X Receptor (PXR) (AID 2283831)
Procedure, shortened: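 Reporter transcripts were quantified by RT-PCR, FAM primer extension, HpaI digestion and capillary electrophoresis after 24 h of chemical exposure in transiently transfected HepG2 cells carrying chimeric receptor-GAL4 constructs; DMSO served as baseline.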

[13] = target: Thyroid hormone receptor alpha (Rattus norvegicus) + Thyroid hormone receptor beta (Rattus norvegicus) (UniProt P18113+P63059); test: TOX21_TR_LUC_GH3_Agonist_Followup: Tox21 GH3 Thyroid Hormone Receptor Agonism Luciferase Follow-Up Assay (AID 2283939)
Thyroid hormone receptor alpha (Rattus norvegicus) + Thyroid hormone receptor beta (Rattus norvegicus), sequence (P63059 whole entry, looked up): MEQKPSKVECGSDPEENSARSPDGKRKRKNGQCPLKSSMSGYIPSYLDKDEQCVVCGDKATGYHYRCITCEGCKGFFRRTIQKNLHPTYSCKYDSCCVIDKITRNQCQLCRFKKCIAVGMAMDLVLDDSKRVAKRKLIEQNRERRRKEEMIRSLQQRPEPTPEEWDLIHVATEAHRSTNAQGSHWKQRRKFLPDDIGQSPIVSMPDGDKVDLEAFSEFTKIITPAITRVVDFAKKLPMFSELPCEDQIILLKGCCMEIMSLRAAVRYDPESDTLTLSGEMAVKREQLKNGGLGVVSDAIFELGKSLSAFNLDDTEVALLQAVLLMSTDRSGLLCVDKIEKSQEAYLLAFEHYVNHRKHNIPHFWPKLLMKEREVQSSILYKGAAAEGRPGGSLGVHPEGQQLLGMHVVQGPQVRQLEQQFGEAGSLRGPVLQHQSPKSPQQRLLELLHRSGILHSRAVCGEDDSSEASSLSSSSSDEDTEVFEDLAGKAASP
Thyroid hormone receptor alpha (Rattus norvegicus) + Thyroid hormone receptor beta (Rattus norvegicus), sequence (P18113 whole entry, looked up): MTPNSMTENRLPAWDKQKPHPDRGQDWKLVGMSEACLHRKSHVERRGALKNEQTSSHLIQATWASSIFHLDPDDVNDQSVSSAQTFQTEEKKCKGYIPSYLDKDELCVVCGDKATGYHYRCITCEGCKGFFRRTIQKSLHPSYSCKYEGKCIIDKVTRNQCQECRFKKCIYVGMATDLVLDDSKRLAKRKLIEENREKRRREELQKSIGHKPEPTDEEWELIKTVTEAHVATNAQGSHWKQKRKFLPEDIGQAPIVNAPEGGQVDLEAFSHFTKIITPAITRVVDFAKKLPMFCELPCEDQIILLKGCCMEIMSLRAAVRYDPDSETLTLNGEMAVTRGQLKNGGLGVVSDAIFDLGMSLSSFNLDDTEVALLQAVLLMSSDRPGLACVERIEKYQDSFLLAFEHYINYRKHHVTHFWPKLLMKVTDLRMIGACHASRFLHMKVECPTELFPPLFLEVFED
Procedure, shortened: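 Agonist-mode confirmatory run: 15 concentrations (5 nM to 92 uM final) on GH3 rat pituitary cells, 24 h at 37C/5% CO2, T3 as positive control. Luminescence read with ONE-Glo after 30 min.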

THRA (gene 7067) = THRA (gene 7067) (UniProt P10827); test: TOX21_TRA_COA_Agonist_Followup_ratio: Tox21 Thyroid Hormone Receptor alpha Agonism through Coactivator Recruitment Follow-Up Assay, Ratio (AID 2283948; active means hit-call score of the fitted dose curve at least 0.9, where 1 is the maximum; inactive means score below 0.9)
THRA (gene 7067), sequence (P10827 whole entry, looked up, the tested form may be a part): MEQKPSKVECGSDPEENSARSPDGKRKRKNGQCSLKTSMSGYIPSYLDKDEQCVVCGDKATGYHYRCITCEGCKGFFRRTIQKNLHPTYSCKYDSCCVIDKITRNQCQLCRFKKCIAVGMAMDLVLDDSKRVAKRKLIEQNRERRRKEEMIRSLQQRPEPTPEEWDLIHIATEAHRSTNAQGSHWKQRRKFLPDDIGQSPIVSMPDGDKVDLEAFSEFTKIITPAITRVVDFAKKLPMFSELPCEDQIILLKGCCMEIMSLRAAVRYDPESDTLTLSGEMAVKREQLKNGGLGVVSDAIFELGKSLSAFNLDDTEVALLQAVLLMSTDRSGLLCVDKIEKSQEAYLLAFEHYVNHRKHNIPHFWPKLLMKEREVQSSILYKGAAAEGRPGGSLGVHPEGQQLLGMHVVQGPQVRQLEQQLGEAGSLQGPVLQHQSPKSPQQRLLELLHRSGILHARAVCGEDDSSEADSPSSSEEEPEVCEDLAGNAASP
Procedure, shortened: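 Follow-up specificity assay in which TRα ligand-binding domain, expressed as a GST fusion, recruits a fluorescein-labelled SRC-2 peptide. Energy transfer from a terbium anti-GST antibody gives the acceptor/donor ratio, fitted upward relative to DMSO.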

THRB (gene 7068) [14] = target: THRB (gene 7068) (UniProt P10828); test: TOX21_TRB_BLA_Agonist_Followup_ratio: Tox21 Thyroid Hormone Receptor beta Agonism Beta-lactamase (BLA) Follow-Up Assay, Ratio (AID 2283954)
THRB (gene 7068), sequence (P10828 whole entry, looked up, the tested form may be a part): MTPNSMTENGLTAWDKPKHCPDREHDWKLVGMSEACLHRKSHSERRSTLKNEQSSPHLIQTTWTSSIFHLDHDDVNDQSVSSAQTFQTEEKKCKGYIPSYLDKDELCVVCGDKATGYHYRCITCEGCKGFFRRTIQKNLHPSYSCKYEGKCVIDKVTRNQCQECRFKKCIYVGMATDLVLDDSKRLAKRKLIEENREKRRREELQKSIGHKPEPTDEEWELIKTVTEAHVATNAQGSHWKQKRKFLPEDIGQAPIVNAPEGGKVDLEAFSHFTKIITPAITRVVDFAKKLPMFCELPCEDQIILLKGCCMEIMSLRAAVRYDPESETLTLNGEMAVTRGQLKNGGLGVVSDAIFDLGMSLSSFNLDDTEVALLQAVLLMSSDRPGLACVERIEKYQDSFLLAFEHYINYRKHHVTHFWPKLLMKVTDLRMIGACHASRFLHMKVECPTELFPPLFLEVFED
Procedure, shortened: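 Agonist mode: compounds (11-point, triplicate) incubated 18 h with HEK293T cells carrying GAL4-DBD/human TRβ-LBD and UAS-β-lactamase. Blue/green (460/530 nm) FRET ratio read after 2 h CCF4-AM loading; CellTiter-Glo viability run in the same plates.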

[15] = TOX21_TRB_BLA_Agonist_Followup_viability: Viability Assessment in the Tox21 Thyroid Hormone Receptor beta Agonism Beta-lactamase (BLA) Follow-Up Assay (AID 2283956)
Procedure, shortened: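 Viability was read as CellTiter-Glo luminescence in the same wells as the TRb-bla agonist read-out. HEK293T GAL4-TRb LBD cells were treated for 18 h (37C, 5% CO2) at 11 concentrations in triplicate. Fits were bidirectional versus DMSO baseline.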

THRB (gene 7068) [16] = target: THRB (gene 7068) (UniProt P10828); test: TOX21_TRB_COA_Agonist_Followup_ratio: Tox21 Thyroid Hormone Receptor beta Agonism through Coactivator Recruitment Follow-Up Assay, Ratio (AID 2283963; active means hit-call score of the fitted dose curve at least 0.9, where 1 is the maximum; inactive means score below 0.9)
Procedure, shortened: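 Signal is the 520/495 nm emission ratio (excitation 340 nm), scaled between DMSO-only wells as 0% and T3 wells as 100%. It reflects fluorescein-labeled SRC-2 peptide recruitment to GST-TRβ ligand-binding domain detected via terbium anti-GST antibody.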

[17] = target: Retinoic acid receptor RXR-alpha (Homo sapiens) (UniProt P19793); test: TOX21_TR_RXR_BLA_Agonist_Followup_ratio: Tox21 Thyroid Hormone Receptor beta Retinoid X Receptor alpha (RXRa) Agonism Beta-lactamase (BLA) Follow-Up Assay, Ratio (AID 2283968)
Procedure, shortened: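 Agonist mode: compounds given to RXRa-bla HEK293T cells at 11 concentrations, triplicate, 16 h at 37C/5% CO2. Readout is the 460:530 nm blue/green ratio after 2 h substrate loading at room temperature; DMSO baseline, 9-cis retinoic acid control.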

[18] = TOX21_TR_RXR_BLA_Agonist_Followup_viability: Viability Assessment in the Tox21 Thyroid Hormone Receptor beta Retinoid X Receptor alpha (RXRa) Agonism Beta-lactamase (BLA) Follow-Up Assay (AID 2283970)
Procedure, shortened: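 CellTiter-Glo ATP luciferase read-out of cell viability, multiplexed with the beta-lactamase reporter run. RXRa-bla HEK293T cells in charcoal-stripped serum medium were exposed 16 h at 37C; data fitted both directions relative to DMSO.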

rat CYP3A1, gene 25642 = test: NVS_ADME_rCYP3A1: NovaScreen (NVS) CYP450-related Enzyme Activity (ADME) Assay for rat CYP3A1 (AID 2283126)
Procedure, shortened: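 Compounds went first at 10 uM duplicate, then to series with 20 uM maximum. Fluorescence from substrate turnover by the recombinant enzyme was measured 0.5 h post-dosing, inhibition scored against acetonitrile vehicle.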

Measured: AC50

O=C1C(Cl)=C(Cl)C(=O)C(Cl)=C1Cl
active: [1] 1070 nM | [2] 4480 nM

CC(Cc1ccc(C(C)(C)C)cc1)CN1C[C@@H](C)O[C@@H](C)C1 (stereo not given in full)
inactive: [4]
active: [3] 3260 nM | [5] 14100 nM

CC(C)CCCCCCCOC(=O)c1ccccc1C(=O)OCCCCCCCC(C)C
active: [10] 611 nM | [12] 1520 nM
not listed: [1] | [2] | [3] | [4] | [5] | rat CYP3A1, gene 25642
inactive: all other assays above

CCOC(=O)NC(=S)Nc1ccccc1NC(=S)NC(=O)OCC
active: rat CYP3A1, gene 25642 1530 nM
